Here are results for 14 compounds from the supplement of paper PMC7156485.
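Note: TDF denotes transformed human dermal fibroblasts of mesenchymal origin.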

For the experiment, the system named is HCC1569. The experiment in a line: cell number relative to DMSO (% of DMSO); higher = more cells (less growth inhibition / toxicity). The settings on record: concentration: 10 µM; 24 h. A digest of the protocol: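 In 384-well plates holding 800 HCC1569 or TDF cells per well in RPMI with 10% FBS, compounds were tested at 10 µM for 24 h at 37 °C in triplicate. Fixation used 3.7% formaldehyde. Staining used a rabbit anti-H1.0 antibody with an AlexaFluor 647 secondary, plus DAPI. Each value, H1.0 nuclear intensity or cell number, is a median of replicates shown as percent of the plate control, and HCC1569 values were smoothed for positional effects.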
Regarding `OCC1CCCN2CCCCC12` (centres undefined) [Lupinine], the cell number worked out at 109.
Compound `CCN1CC2(COC)CCC(OC)C34C5CC6C(OC)CC7(OCOC7(C(O)C23)C14)C5C6OC` (centres undefined) [Delcorine] had a cell number of 103.
For `CC(O)C(C)OC(=O)C1CC2c3cccc4c3c(cn4C(C)C)CC2N(C)C1.O=C(O)C=CC(=O)O` (centres undefined) [LY-53,857 maleate], the cell number stood at 107.
On to `O=C(O)c1nn(Cc2ccc(Cl)cc2Cl)c2ccccc12` [Lonidamine], for which the cell number stood at 107.
The same measure for `Cl.NCC(O)c1cc(O)c(O)cc1F` (centres undefined) [6-Fluoronorepinephrine hydrochloride]: 99.2; for `Cl.Cl.Clc1ccc(N2CC3CCC(C2)N3)nn1`: 103.
Then `O=C1Nc2ccc3ncsc3c2C1=Cc1cnc[nH]1` [PKR Inhibitor], with 61.1; and `BrC1C(Br)C(Br)C(Br)C(Br)C1Br` (centres undefined), with 101.
Take `CCCN1CC(CSC)CC2c3cccc4[nH]cc(c34)CC21.CS(=O)(=O)O` (centres undefined) [Pergolide methanesulfonate]: the cell number was determined as 98.8.
As for `NC(CCCCCP(=O)(O)O)C(=O)O` (stereo not drawn) [D(-)-2-Amino-7-phosphonoheptanoic acid], the cell number was 99.9.
Turning to `Cl.Cl.Fc1ccc(C(OCCN2CCN(CCCc3ccccc3)CC2)c2ccc(F)cc2)cc1`, the cell number was determined as 81.
The same measure for `CN1C2CCC1CC(OC(=O)C(CO)c1ccccc1)C2` (centres undefined) [Hyoscyamine]: 102.
Compound `Br.CN1C2CC(OC(=O)C(CO)c3ccccc3)CC1C(O)C2` (centres undefined) [Anisodamine] showed a cell number of 104.
With `CC12CCC3C(CCC4CC(O)CCC43C)C1CCC2=O` (centres undefined) [Androsterone], the cell number was found to be 95.
